In PubChem BioAssay AID1159580 (chemical genetic matrix, 2015):
Among all 5,500 compounds or so, about 2,000 (36%) were called active. About 18% were inconclusive and are not listed. Rule as the data show it: active = normalized growth mostly below about 0.91 (no sharp cut-off); inconclusive = no clear call, values can overlap the other calls; inactive = mostly above about 0.92. The list shows a part of the results.

Assay: chemical genetic growth profiling, strain panel (AID 1159580);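 also: tested at 20 µM; growth read once vehicle control cultures reached saturation at 30 °C; 1 = growth at the plate median or of vehicle wells; lower values mean less growth of the strain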
Settings: growth OD

Measured: normalized growth

COc1ccc(-c2cc(=O)c3c(O)cc(O[C@@H]4O[C@H](CO[C@H]5O[C@H](C)[C@@H](O)[C@H](O)[C@@H]5O)[C@@H](O)[C@H](O)[C@H]4O)cc3o2)cc1O
inactive: S. cerevisiae deletion strains, locus YKL009W, strain mrt4, hits give low values 0.981 | S. cerevisiae deletion strains, locus YKL068W, hits give low values 0.973 | S. cerevisiae deletion strains, locus YKL085W, strain MDH1 (second series), hits give low values 0.991 | S. cerevisiae deletion strains, locus YKL085W, strain MDH1, hits give low values 0.991 | S. cerevisiae deletion strains, locus YKL160W, strain elf1, hits give low values 1 | S. cerevisiae deletion strains, locus YKL190W, strain CNB1, hits give low values 0.994 | S. cerevisiae deletion strains, locus YKR001C, strain vps1, hits give low values 1.02 | S. cerevisiae deletion strains, locus YKR026C, strain gcn3, hits give low values 1.01 | S. cerevisiae deletion strains, locus YKR091W, strain srl3, hits give low values 1.02 | S. cerevisiae deletion strains, locus YLL001W, strain dnm1, hits give low values 1 | S. cerevisiae deletion strains, locus YLL026W, hits give low values 1.01 | S. cerevisiae deletion strains, locus YLL041C, strain sdh2, hits give low values 1.01 | S. cerevisiae deletion strains, locus YLR027C, strain aat2, hits give low values 1.01 | S. cerevisiae deletion strains, locus YLR039C, strain RIC1, hits give low values 0.954 | S. cerevisiae deletion strains, locus YLR058C, strain SHM2, hits give low values 0.986 | S. cerevisiae deletion strains, locus YLR102C, strain apc9, hits give low values 0.996 | S. cerevisiae deletion strains, locus YLR113W, strain HOG1, hits give low values 1.03 | S. cerevisiae deletion strains, locus YLR221C, strain rsa3, hits give low values 1.01 | S. cerevisiae deletion strains, locus YLR258W, strain gsy2, hits give low values 1.03 | S. cerevisiae deletion strains, locus YLR262C, strain YPT6 (second series), hits give low values 1.03 | S. cerevisiae deletion strains, locus YLR262C, strain YPT6, hits give low values 0.949 | S. cerevisiae deletion strains, locus YLR268W, strain sec22, hits give low values 1 | S. cerevisiae deletion strains, locus YLR320W, strain mms22, hits give low values 1.03 | S. cerevisiae deletion strains, locus YLR330W, strain CHS5, hits give low values 0.981 | S. cerevisiae deletion strains, locus YLR342W, strain FKS1 (second series), hits give low values 1.01 | S. cerevisiae deletion strains, locus YLR342W, strain FKS1, hits give low values 1.03 | S. cerevisiae deletion strains, locus YLR357W, strain rsc2, hits give low values 1.03 | S. cerevisiae deletion strains, locus YLR370C, strain arc18, hits give low values 1.01 | S. cerevisiae deletion strains, locus YLR371W, strain rom2, hits give low values 0.999 | S. cerevisiae deletion strains, locus YLR384C, strain iki3, hits give low values 1.03 | S. cerevisiae deletion strains, locus YLR418C, strain cdc73, hits give low values 0.979 | S. cerevisiae deletion strains, locus YML016C, strain PPZ1, hits give low values 0.994 | S. cerevisiae deletion strains, locus YML032C, strain rad52, hits give low values 1.02 | S. cerevisiae deletion strains, locus YML120C, strain ndi1, hits give low values 1.01 | S. cerevisiae deletion strains, locus YML124C, strain tub3, hits give low values 1 | S. cerevisiae deletion strains, locus YMR058W, strain fet3, hits give low values 1.01 | S. cerevisiae deletion strains, locus YMR078C, strain ctf18, hits give low values 0.993 | S. cerevisiae deletion strains, locus YMR125W, strain sto1, hits give low values 1.03 | S. cerevisiae deletion strains, locus YMR129W, hits give low values 1 | S. cerevisiae deletion strains, locus YMR205C, strain PFK2, hits give low values 1.03 | S. cerevisiae deletion strains, locus YMR223W, strain ubp8, hits give low values 0.989 | S. cerevisiae deletion strains, locus YMR231W, strain pep5, hits give low values 1.02 | S. cerevisiae deletion strains, locus YMR307W, strain GAS1, hits give low values 1.07 | S. cerevisiae deletion strains, locus YNL067W, strain RPL9B, hits give low values 1.04 | S. cerevisiae deletion strains, locus YNL071W, strain lat1, hits give low values 1.03 | S. cerevisiae deletion strains, locus YNL128W, strain TEP1, hits give low values 1.01 | S. cerevisiae deletion strains, locus YNL183C, strain NPR1, hits give low values 0.989 | S. cerevisiae deletion strains, locus YNL209W, strain ssb2, hits give low values 1.01 | S. cerevisiae deletion strains, locus YNL233W, strain BNI4, hits give low values 1.01 | S. cerevisiae deletion strains, locus YNL248C, strain rpa49, hits give low values 1 | S. cerevisiae deletion strains, locus YNL250W, strain rad50, hits give low values 1 | S. cerevisiae deletion strains, locus YNL271C, strain bni1, hits give low values 0.999 | S. cerevisiae deletion strains, locus YNL298W, strain CLA4, hits give low values 0.985 | S. cerevisiae deletion strains, locus YNL307C, strain MCK1, hits give low values 1 | S. cerevisiae deletion strains, locus YNL322C, strain KRE1 (second series), hits give low values 1.02 | S. cerevisiae deletion strains, locus YNL322C, strain KRE1, hits give low values 1 | S. cerevisiae deletion strains, locus YNR049C, strain mso1, hits give low values 1.01 | S. cerevisiae deletion strains, locus YNR052C, strain pop2, hits give low values 1 | S. cerevisiae deletion strains, locus YOL006C, strain TOP1, hits give low values 1.08 | S. cerevisiae deletion strains, locus YOL012C, strain htz1 1.47 | S. cerevisiae deletion strains, locus YOL147C, strain pex11, hits give low values 0.974 | S. cerevisiae deletion strains, locus YOR001W, strain rrp6, hits give low values 1.03 | S. cerevisiae deletion strains, locus YOR061W, strain CKA2, hits give low values 0.993 | S. cerevisiae deletion strains, locus YOR069W, strain VPS5, hits give low values 0.987 | S. cerevisiae deletion strains, locus YOR070C, strain gyp1, hits give low values 1.02 | S. cerevisiae deletion strains, locus YOR080W, strain dia2, hits give low values 1.03 | S. cerevisiae deletion strains, locus YOR083W, strain WHI5, hits give low values 0.992 | S. cerevisiae deletion strains, locus YOR106W, strain vam3, hits give low values 0.983 | S. cerevisiae deletion strains, locus YOR136W, strain idh2, hits give low values 1.01 | S. cerevisiae deletion strains, locus YOR144C, strain elg1, hits give low values 1 | S. cerevisiae deletion strains, locus YOR184W, strain ser1, hits give low values 1.01 | S. cerevisiae deletion strains, locus YOR231W, strain MKK1, hits give low values 1 | S. cerevisiae deletion strains, locus YOR265W, strain rbl2, hits give low values 1.02 | S. cerevisiae deletion strains, locus YOR270C, strain vph1, hits give low values 0.983 | S. cerevisiae deletion strains, locus YOR290C, strain snf2, hits give low values 1.02 | S. cerevisiae deletion strains, locus YOR316C, strain cot1, hits give low values 0.997 | S. cerevisiae deletion strains, locus YPL051W, strain arl3, hits give low values 1.01 | S. cerevisiae deletion strains, locus YPL055C, strain LGE1, hits give low values 1.07 | S. cerevisiae deletion strains, locus YPL078C, strain atp4, hits give low values 0.998 | S. cerevisiae deletion strains, locus YPL106C, strain sse1, hits give low values 1.05 | S. cerevisiae deletion strains, locus YPL240C, strain hsp82, hits give low values 1.03 | S. cerevisiae deletion strains, locus YPL241C, strain CIN2, hits give low values 0.986 | S. cerevisiae deletion strains, locus YPL256C, strain CLN2, hits give low values 0.987 | S. cerevisiae deletion strains, locus YPR119W, strain clb2, hits give low values 1 | S. cerevisiae deletion strains, locus YPR141C, strain kar3, hits give low values 0.972 | S. cerevisiae deletion strains, locus YPR163C, strain tif3, hits give low values 0.992 | S. cerevisiae deletion strains, locus YPR167C, strain met16, hits give low values 1.01 | S. cerevisiae deletion strains, strain wtn01, hits give low values 0.997 | S. cerevisiae strains, strain wild type, hits give low values 1
